Several values for one entry are separate records, joined by “and”; a condition that tells them apart may be missing. Equal values may be shown once. The panel holds about 79,000 compounds, 15% with a hit somewhere; the sample as a whole holds those more often. The source holds several records for some structures; these can differ, active in one and inactive in another. Activity calls are given as the source filed them. No stated cut-off is given here; in the data, active means growth inhibition above about 70%; inactive means the rest.

Our source for the growth inhibition values is PubChem BioAssay (NCI).

Experiment [1] can be described thus: NCI Yeast Anticancer Drug Screen. Data for the rad50 strain (AID 155).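 Further: 0% = growth of vehicle-only cultures of the same strain.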 The following applies: S. cerevisiae rad50 strain growth inhibition, stronger effect = higher value. The essentials: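 DNA repair mutant yeast, compound exposure, growth read-out; inhibition is taken relative to vehicle.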
The nature of experiment [2]: NCI Yeast Anticancer Drug Screen. Data for the mec2-1 strain (AID 157). The following applies: S. cerevisiae mec2-1 strain, stronger effect = higher value. The essentials: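 Strain: mec2-1 (DNA repair/cell cycle alteration). Compound exposure, then growth measured; inhibition expressed relative to vehicle.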
Experiment [3] is described as follows: NCI Yeast Anticancer Drug Screen. Data for the sgs1 mgt1 strain (AID 161).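 Further: 0% = growth of cultures given vehicle only.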 The following applies: S. cerevisiae sgs1 mgt1 strain, stronger effect = higher value. The essentials: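 Read-out: growth inhibition vs vehicle controls. Cells: mutant yeast strain deficient in DNA damage repair.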
The nature of experiment [4]: NCI Yeast Anticancer Drug Screen. Data for the cln2 rad14 strain (AID 165).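 Further: 0% = growth equal to vehicle treated cultures.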 The following applies: S. cerevisiae cln2 rad14 strain, stronger effect = higher value. The essentials: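 Compounds are applied to the cln2 rad14 yeast strain, and growth is then compared with that of vehicle-treated cultures to give inhibition.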
Experiment [5] in a line: NCI Yeast Anticancer Drug Screen. Data for the bub3 strain (AID 167). The following applies: S. cerevisiae bub3 mutant strain, stronger effect = higher value. The essentials: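 In this screen, a yeast mutant lacking normal mitotic checkpoint function is challenged with compound. Relative growth versus vehicle gives the inhibition value.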
The nature of experiment [6]: NCI Yeast Anticancer Drug Screen. Data for the wt2 strain (AID 169).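 Further: 0% = growth of vehicle-treated yeast cultures.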 As to conditions: S. cerevisiae wt2 strain growth inhibition, stronger effect = higher value. A digest of the protocol:
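This strain belongs to a panel of yeast strains with defined genetic alterations in DNA damage repair or cell cycle control. Compounds are applied, and growth inhibition is measured against vehicle-treated cultures.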

Experiment [7] in a line: NCI Yeast Anticancer Drug Screen. Data for the mlh1 rad18 strain (AID 175). The following applies: S. cerevisiae mlh1 rad18 strain growth inhibition, stronger effect = higher value. A digest of the protocol:
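Read-out is yeast growth inhibition, calculated against vehicle-only controls. The compound was applied to a strain engineered with DNA damage repair alterations.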

The mark [8] stands for this setting: at 5.0 µM (retest, dose inferred, filed as 0.5).
The mark [9] stands for this setting: at 50.0 µM (retest, dose inferred, filed as 5.0).

As for `COc1ccc(Cc2ccc(O)cc2)cc1`, the growth inhibition in experiment [1] (setting [8]) was 41% (inactive); in experiment [1] (setting [9]), 79% (active); in experiment [1] (at 50.0 µM), 33.3% (inactive); in experiment [2] (setting [8]), 40% (inactive); in experiment [2] (setting [9]), 88% (active); in experiment [2] (at 50.0 µM), 27.8% (inactive). For the same molecule, the growth inhibition in experiment [3] (setting [8]) was -9% (inactive); in experiment [3] (setting [9]), 47% (inactive); in experiment [3] (at 50.0 µM) it was 52.8% (inactive); in experiment [4] (setting [8]), 42% (inactive); in experiment [4] (setting [9]) it was 8% (inactive); in experiment [4] (at 50.0 µM) it was -20.9% (inactive). Further, the growth inhibition in experiment [5] (setting [8]) was -16% (inactive); in experiment [5] (setting [9]), 49% (inactive); in experiment [5] (at 50.0 µM), 30.9% (inactive); in experiment [6] (at 1.2 µM), -12% (inactive); in experiment [6] (at 3.7 µM), -8% (inactive); in experiment [6] (at 11.0 µM) it was -9% (inactive). Besides, the growth inhibition in experiment [6] (at 33.0 µM) was 6% (inactive); in experiment [6] (at 100.0 µM), 11% (inactive); in experiment [7] (setting [8]), 27% (inactive); in experiment [7] (setting [9]), 54% (inactive); in experiment [7] (at 50.0 µM), 28.8% (inactive).
For `OC(CF)(c1ccc(Cl)cc1)c1ccc(Cl)cc1`, the growth inhibition in experiment [1] (setting [8]) is 37% (inactive); in experiment [1] (setting [9]), 74% (active); in experiment [1] (at 50.0 µM) it was 90.3% (active); in experiment [2] (setting [8]) it was 24% (inactive); in experiment [2] (setting [9]), 75% (active); in experiment [2] (at 50.0 µM), 92.5% (active). The growth inhibition in experiment [3] (setting [8]) was 6% (inactive); in experiment [3] (setting [9]), 91% (active); in experiment [3] (at 50.0 µM) it was 92.8% (active); in experiment [4] (setting [8]) it was 39% (inactive); in experiment [4] (setting [9]), 97% (active); in experiment [4] (at 50.0 µM), 91.4% (active). The growth inhibition in experiment [5] (setting [8]) was 1% (inactive); in experiment [5] (setting [9]), 91% (active); in experiment [5] (at 50.0 µM), 91% (active); in experiment [6] (at 1.2 µM) it was 16% (inactive); in experiment [6] (at 3.7 µM), 16% (inactive); in experiment [6] (at 11.0 µM) it was 17% (inactive). For the same molecule, the growth inhibition in experiment [6] (at 33.0 µM) was 93% (active); in experiment [6] (at 100.0 µM), 99% (active); in experiment [7] (setting [8]) it was 39% (inactive); in experiment [7] (setting [9]), 75% (active); in experiment [7] (at 50.0 µM) it was 89% (active).
As for `NC(CCCCNC(=O)c1ccccc1)C(=O)O` (stereo not given), the growth inhibition in experiment [1] (setting [8]) was -1% (inactive); in experiment [1] (setting [9]) it was 4% (inactive); in experiment [1] (at 50.0 µM), 17.2% (inactive) and -18.6% (inactive); in experiment [2] (setting [8]), 3% (inactive); in experiment [2] (setting [9]), 2% (inactive); in experiment [2] (at 50.0 µM), 5.85% (inactive) and -22.1% (inactive). Further, the growth inhibition was 0% (inactive) in experiment [3] (setting [8]); -3% (inactive) in experiment [3] (setting [9]); 0.1% (inactive) and -35.4% (inactive) in experiment [3] (at 50.0 µM); 3% (inactive) in experiment [4] (setting [8]); 4% (inactive) in experiment [4] (setting [9]); 91.9% (active) and -28.2% (inactive) in experiment [4] (at 50.0 µM). Moreover, the growth inhibition in experiment [5] (setting [8]) was 17% (inactive); in experiment [5] (setting [9]), -2% (inactive); in experiment [5] (at 50.0 µM), -5% (inactive) and -23.4% (inactive).
Consider `CCO/C=C1\SC(=S)N(c2cccc(O)c2)C1=O`, for which the growth inhibition in experiment [1] (setting [8]) was 57% (inactive); in experiment [1] (setting [9]), 100% (active); in experiment [1] (at 50.0 µM) it was 28.4% (inactive); in experiment [2] (setting [8]) it was 74% (active); in experiment [2] (setting [9]), 100% (active); in experiment [2] (at 50.0 µM) it was 15.3% (inactive). The growth inhibition was 13% (inactive) in experiment [3] (setting [8]); 90% (active) in experiment [3] (setting [9]); 40.4% (inactive) in experiment [3] (at 50.0 µM); 29% (inactive) in experiment [4] (setting [8]); 72% (active) in experiment [4] (setting [9]); -2.6% (inactive) in experiment [4] (at 50.0 µM). For the same molecule, the growth inhibition was 6% (inactive) in experiment [5] (setting [8]); 91% (active) in experiment [5] (setting [9]); 40.2% (inactive) in experiment [5] (at 50.0 µM); -13% (inactive) in experiment [6] (at 1.2 µM); -13% (inactive) in experiment [6] (at 3.7 µM); -13% (inactive) in experiment [6] (at 11.0 µM). Further, the growth inhibition in experiment [6] (at 33.0 µM) is 22% (inactive); in experiment [6] (at 100.0 µM), 96% (active); in experiment [7] (setting [8]), 54% (inactive); in experiment [7] (setting [9]), 100% (active); in experiment [7] (at 50.0 µM), 70.3% (active).
As to `Cc1ccc(S(=O)(=O)NC2CCCCCCC2)cc1`, the growth inhibition in experiment [1] (setting [8]) is 45% (inactive); in experiment [1] (setting [9]) it was 96% (active); in experiment [1] (at 50.0 µM), 77% (active); in experiment [2] (setting [8]) it was 30% (inactive); in experiment [2] (setting [9]) it was 89% (active); in experiment [2] (at 50.0 µM), 64.2% (inactive). The growth inhibition was 42% (inactive) in experiment [3] (setting [8]); 16% (inactive) in experiment [3] (setting [9]); 79% (active) in experiment [3] (at 50.0 µM); 48% (inactive) in experiment [4] (setting [8]); 46% (inactive) in experiment [4] (setting [9]); 60% (inactive) in experiment [4] (at 50.0 µM). Further, the growth inhibition was 97% (active) in experiment [5] (setting [8]); 95% (active) in experiment [5] (setting [9]); 89.3% (active) in experiment [5] (at 50.0 µM); -4% (inactive) in experiment [6] (at 1.2 µM); -17% (inactive) in experiment [6] (at 3.7 µM); -23% (inactive) in experiment [6] (at 11.0 µM). For the same molecule, the growth inhibition in experiment [6] (at 33.0 µM) is 23% (inactive); in experiment [6] (at 100.0 µM), 98% (active); in experiment [7] (setting [8]) it was 40% (inactive); in experiment [7] (setting [9]), 99% (active); in experiment [7] (at 50.0 µM) it was 82.8% (active).
`C[n+]1c2cc(N)ccc2cc2ccc(N)cc21`: the growth inhibition in experiment [1] (setting [8]) was 55% (inactive) and 100% (active); in experiment [1] (setting [9]) it was 98% (active) and 99% (active); in experiment [1] (at 50.0 µM), 97.4% (active) and 75.2% (active); in experiment [2] (setting [8]) it was 11% (inactive) and 100% (active); in experiment [2] (setting [9]), 99% (active) and 100% (active); in experiment [2] (at 50.0 µM) it was 75.3% (active) and 79% (active). In addition, the growth inhibition was 3% (inactive) and -17% (inactive) in experiment [3] (setting [8]); 97% (active) and 44% (inactive) in experiment [3] (setting [9]); 67.9% (inactive) and 78.2% (active) in experiment [3] (at 50.0 µM); 10% (inactive) and 35% (inactive) in experiment [4] (setting [8]); 97% (active) and 64% (inactive) in experiment [4] (setting [9]); 53.9% (inactive) and 39.6% (inactive) in experiment [4] (at 50.0 µM). Also, the growth inhibition in experiment [5] (setting [8]) is -1% (inactive) and -18% (inactive); in experiment [5] (setting [9]) it was 99% (active) and 88% (active); in experiment [5] (at 50.0 µM), 86.5% (active) and 81.6% (active); in experiment [6] (at 1.2 µM), -6% (inactive); in experiment [6] (at 3.7 µM), -12% (inactive); in experiment [6] (at 11.0 µM), 4% (inactive). Also, the growth inhibition is 25% (inactive) in experiment [6] (at 33.0 µM); 84% (active) in experiment [6] (at 100.0 µM); 28% (inactive) and 100% (active) in experiment [7] (setting [8]); 97% (active) and 100% (active) in experiment [7] (setting [9]); 91.3% (active) and 83.5% (active) in experiment [7] (at 50.0 µM).
With `Nc1nc(Cl)cc(NCCCCCCCCCCNc2cc(Cl)nc(N)n2)n1`, the growth inhibition in experiment [1] (setting [8]) is -4% (inactive); in experiment [1] (setting [9]), 96% (active); in experiment [1] (at 50.0 µM) it was 28.9% (inactive); in experiment [2] (setting [8]), 3% (inactive); in experiment [2] (setting [9]), 100% (active); in experiment [2] (at 50.0 µM), 19.1% (inactive). The growth inhibition in experiment [3] (setting [8]) is -1% (inactive); in experiment [3] (setting [9]), 100% (active); in experiment [3] (at 50.0 µM), 0.05% (inactive); in experiment [4] (setting [8]), 10% (inactive); in experiment [4] (setting [9]), 99% (active); in experiment [4] (at 50.0 µM) it was 52.1% (inactive). Also, the growth inhibition in experiment [5] (setting [8]) is -7% (inactive); in experiment [5] (setting [9]) it was 99% (active); in experiment [5] (at 50.0 µM), 18.8% (inactive).
